# ChEMBL document CHEMBL1157539, “Thousands of chemical starting points for antimalarial lead identification” (Nature, 2010)
# Values joined by “and” are separate entries in the source; they are usually repeats but may differ in a detail not shown here. Equal entries are not always repeated.
# Columns and labels:
# Assay type in all cases: functional
# Plasmodium falciparum [1] = test: GSK_TCMDC: Inhibition of Plasmodium falciparum 3D7 in whole red blood cells, using parasite LDH activity as an index of growth. Test compounds present at 2uM
# Plasmodium falciparum [2] = test: GSK_TCMDC: Inhibition of Plasmodium falciparum Dd2 in whole red blood cells, using parasite LDH activity as an index of growth. Test compounds present at 2uM
# HepG2 = test: GSK_TCMDC: Percent inhibition of human HepG2 cell line. Test compounds present at 10uM.
SMILES,Inhibition (Plasmodium falciparum [1]) [%],Inhibition (Plasmodium falciparum [2]),Inhibition (HepG2)
CCCCCC(C)C(C)c1cc(O)c2c(c1)OC1(C(C)C)CC(O)C(C)C2C1 (centres undefined),93,87%,1%
COc1ccc(C(=O)C2CC2CN2CC=C(c3c[nH]c4ccccc34)CC2)cc1 (centres undefined),95,89%,12%
Cc1[nH]c2cc(Cl)ccc2c1C1=CCN(CCN2CCOc3c(Br)cccc3C2=O)CC1.Cl,90,58%,1%
CCCCCCCN1C2CCC1CC(CCOc1ccnc3ccc(OC)cc13)C2 (centres undefined),98,88%,23%
O=C(O)c1ccc2nc(-c3ccc(-c4ccccc4)cc3)n(C3CCN(Cc4ccc(-c5ncc[nH]5)cc4)CC3)c2c1,91,99%,3%
CCC(C)(C)NC(C)C(O)c1ccc(C(F)(F)F)cc1.Cl (centres undefined),97,90%,
CN(C)c1cccc(NC(=O)N[C@H]2N=C(c3ccccc3)c3ccccc3N(CC(=O)N3CCCC3)C2=O)c1,98,98%,0%
CCN(CC)CCOC(=O)C(OC)(c1ccccc1)c1ccccc1,97,6%,0%
CCN(CC)CCCC(C)Nc1ccnc2cc(Cl)ccc12.O=P(O)(O)O.O=P(O)(O)O (centres undefined) [CHLOROQUINE PHOSPHATE],100,,
COC(=O)c1ccc(CC(C)NCC(O)c2ccccc2Cl)cc1 (centres undefined),94,55%,1%
CC(=O)Nc1ccc(CN2CCC(N(C)c3cc(NC(=O)c4cccc(F)c4)ccn3)CC2)cc1.O=C(O)C(F)(F)F,85,0%,4%
COc1cccc(C(=O)C2CC2CN2CC=C(c3c[nH]c4ccc(OC)nc34)CC2)c1 (centres undefined),94,89%,8%
COC(=O)c1ccc(CC(C)NCC(O)c2cccc(I)c2)cc1 (centres undefined),87,54%,15%
O=C(Nc1ccc(CN2CCC(c3c[nH]c4ccc(O)cc34)CC2)cc1)c1ccc(-c2ccccc2)cc1,100,100%,33%
Cl.O=C(/C=C/c1ccc(Cl)c(Cl)c1)NC1C2CCC1CC(CN1CCC(c3c[nH]c4ccccc34)CC1)C2 (centres undefined),100,100%,31%
COC(=O)/C=C/c1ccc(CC(C)NCC(O)c2cccc(C(F)(F)F)c2)cc1 (centres undefined),97,96%,16%
NC(=O)c1ccc2[nH]cc(C3CCN(CC4CCC(NC(=O)/C=C/c5ccc(Cl)c(Cl)c5)CC4)CC3)c2c1 (centres undefined),100,26% and 32%,0% and 11%
CS(=O)(=O)Nc1ccc2c(C3CCN(CC4CCN(C(=O)/C=C/c5ccc(Cl)c(Cl)c5)CC4)CC3)c[nH]c2c1,99,70%,28%
CC[C@H]1CN2CC[C@@H]1C[C@H]2[C@H](O)c1cc(N2CCC(O)(c3ccccc3)CC2)nc2ccc(OC)cc12,100,98%,14%
COc1ccc(C[C@H]2NC[C@H](O)[C@H]2OC(C)=O)cc1 [ANISOMYCIN],100,98%,39%

SMILES,Inhibition (Plasmodium falciparum [1]) [%],Inhibition (Plasmodium falciparum [2]),Inhibition (HepG2)
O=C(/C=C/c1ccc(Cl)c(Cl)c1)NCCC1CCC(N2CCC(c3c[nH]c4ccccc34)CC2)CC1 (centres undefined),100,99%,91%
O=C(NC1CCC(CN2CCC(c3c[nH]c4ccccc34)CC2)CC1)c1cc(-c2ccccc2Cl)oc1C(F)(F)F (centres undefined),99,7%,24%
CNC(=O)c1ccc2[nH]cc(C3CCN(CC4CCC(NC(=O)/C=C/c5ccccc5Cl)CC4)CC3)c2c1 (centres undefined),100,19%,12%
CC(C)CNCc1cccc(-c2cccc(CN(C(=O)c3cccs3)C3CCN(Cc4ccccc4)CC3)c2)c1.O=C(O)C(F)(F)F,90,36%,14%
O=C(NC1CCC(CN2CCC(c3c[nH]c4ccccc34)CC2)CC1)NC12CC3CC(CC(C3)C1)C2 (centres undefined),96,46%,37%
COc1ccc(OC)c(C(O)C(C)NCc2cc(Cl)ccc2O)c1.Cl (centres undefined),97,99%,11%
CC(Cc1ccc(OCCOc2ccccc2)cc1)NCC(O)c1cccc(C(F)(F)F)c1 (centres undefined),91,76%,16%
Cl.N#Cc1c(F)cc(N2CCC(NCC[C@H](N)Cc3ccc(F)c(F)c3)CC2)cc1F,100,26%,70%
COc1ccc(CC(C)NCC(O)c2cccc(Cl)c2F)cc1 (centres undefined),88,59%,3%
Cc1[nH]c2cc(F)ccc2c1C1=CCN(CCCCC2(C)C(=O)Nc3c(F)cccc32)CC1 (centres undefined),96,89%,15%
COc1ccc(C=CC(=O)NC2CCC(CN3CCC(c4c[nH]c5ccccc45)CC3)CC2)cc1OC (centres undefined),100,85% and 72%,14% and 15%
CC[C@H]1CN2CC[C@H]1C[C@H]2[C@H](O)c1cc(-c2ccc(Cl)c(Cl)c2)nc2ccc(OC)cc12.Cl,98,99%,17%
CN1CC=C(c2c[nH]c3ccc(OC(=O)c4ccccc4)cc23)C1,96,97%,12%
CCCCCc1cc(O)c2c(c1)OC(C)(C)c1ccncc1-2.Cl,99,57%,0%
OC(CNC12CC3CC(CC(C3)C1)C2)c1cccc(C(F)(F)F)c1 (centres undefined),97,98%,16%
O=C(Cc1cc(=O)oc2cc(O)ccc12)NC1CCC(CN2CCC(c3c[nH]c4ccccc34)CC2)CC1 (centres undefined),96,0%,5%
O=C(NC1CCC(CN2CCC(c3c[nH]c4ccccc34)CC2)CC1)c1cc(-c2ccccc2)c(C(F)(F)F)s1 (centres undefined),100,100%,55%
O=C(NC1CCC(CN2CCC(c3c[nH]c4ccccc34)CC2)CC1)c1csc(-c2ccc(C(F)(F)F)cc2Cl)n1 (centres undefined),99,75%,32%
Br.CCCCCCCSc1ccc(CC(C)NCC(O)c2cccc(Cl)c2)cc1 (centres undefined),100,99%,94%
O=C(/C=C/c1ccsc1)NC1CCC(CN2CCC(c3c[nH]c4ccccc34)CC2)CC1 (centres undefined),82,20%,29%

SMILES,Inhibition (Plasmodium falciparum [1]) [%],Inhibition (Plasmodium falciparum [2]),Inhibition (HepG2)
O=C(/C=C/c1ccc(Cl)c(Cl)c1)N1CCC(CN2CCC(c3c[nH]c4ccc(NS(=O)(=O)c5cccs5)cc34)CC2)CC1,100,100%,17%
O=C(NC1CCC(CN2CCC(c3c[nH]c4ccccc34)CC2)CC1)c1ccc(-c2ccccc2[N+](=O)[O-])o1 (centres undefined),100,34%,24%
Cc1cc(O)cc2c(C3CCN(CC4CCN(C(=O)/C=C/c5ccc(Cl)c(Cl)c5)CC4)CC3)c[nH]c12,100,100%,33%
CC(C)CCNC(=O)c1cc(C(=O)c2cc(F)ccc2O)cn(CCC(C)C)c1=O,100,45%,14%
CC(=O)N(Cc1ccccc1-c1cccc(CNCCc2ccccc2)c1)C1CCN(Cc2ccccc2)CC1.O=C(O)C(F)(F)F,89,30%,19%
CC(C)CNCc1ccc(-c2cccc(CN(C(=O)NC3CCCCC3)C3CCN(Cc4ccccc4)CC3)c2)cc1.O=C(O)C(F)(F)F,98,88%,20%
CC[C@H]1CN2CC[C@@H]1C[C@H]2[C@H](O)c1cc(-c2cccnc2)nc2ccc(OC)cc12.Cl,99,99%,20%
CCc1ccc(CC(C)NCC(O)c2ccccc2)cc1.O (centres undefined),89,77%,0%
O=C(/C=C/c1ccc(Cl)c(Cl)c1)N1CCC(CN2CCC(c3c[nH]c4cc5c(cc34)OCO5)CC2)CC1,100,75%,41%
CC[C@H]1CN2CC[C@H]1C[C@@H]2[C@@H](OC(=O)c1ccc(Cl)cc1)c1ccnc2ccc(OC)cc12,89,0%,0%
COc1ccc(OC)c(C=CC(=O)NC2CCC(CN3CCC(c4c[nH]c5ccccc45)CC3)CC2)c1 (centres undefined),98,62%,43%
O=C(NCc1ccc(S(=O)(=O)N2CCC(CN3CCC(c4c[nH]c5ccccc45)CC3)CC2)s1)c1ccccc1,92,21%,32%
CCCc1cc([C@@H](O)[C@@H]2C[C@@H]3CCN2C[C@@H]3CC)c2ccccc2n1,100,57%,9%
CCCCCNC(=N)N/N=C/c1c[nH]c2ccc(OC)cc12.Cl,86,2%,16%
O=C(NC1CCC(CN2CCC(c3c[nH]c4ccccc34)CC2)CC1)[C@H]1Cc2ccccc2CN1 (some centres undefined),89,35%,29%
CCOc1ccc2nccc([C@@H](O)[C@@H]3C[C@@H]4CCN3C[C@@H]4CC)c2c1 [ETHYLHYDROCUPREINE],99,51%,1%
O=C(Nc1cc(C(F)(F)F)cc(C(F)(F)F)c1)N1CCC(CN2CCC(c3c[nH]c4ccccc34)CC2)CC1,100,99%,42%
COc1cccc(C2(C)CCN(CCCCNC(=O)c3ccc(NC(=O)c4ccc(Cl)cc4)cc3)CC2)c1.Cl,97,72%,19%
CCOc1ccc(-c2nc3cc(-c4nc5cc(N6CCN(C)CC6)ccc5[nH]4)ccc3[nH]2)cc1.Cl.O,100,99%,16%
